Among the test systems are HCT-15 colon; HT29 colon; SNB-75 CNS; SNB-19 CNS; U251 CNS; PC-3 prostate; UACC-62 melanoma; LOX IMVI melanoma; SK-MEL-28 melanoma; SK-MEL-2 melanoma; EKVX NSCLC; SN12C renal; UO-31 renal; TK-10 renal; ACHN renal; CAKI-1 renal; A498 renal; CCRF-CEM leukemia; MOLT-4 leukemia; SK-MEL-5 melanoma.
What all share (experiment): NCI-60 one-dose screen, 48 h (100 = growth as untreated, 0 = no growth, -100 = all killed)
Details in all cases: 10 µM unless noted

Experimental findings from PubChem BioAssay (NCI) are described below.

Each structure is given as a SMILES string. Compounds without any hit were thinned out: in the full panel of roughly 83,000, 20% have a hit.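 Values shown are percent growth following 48 h exposure of cells in 96-well plates to a single concentration of compound; below 10 was considered active.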 Unmarked numbers belong to inactive results. Calls of active or inactive are those of the source.

As to `Cc1csc(/N=C(N)/N=C(\N)c2cccc(C#N)c2)n1`, the growth in the test on HCT-15 colon is 39.3%; in the test with HT29 colon it was 62.4%; with SNB-75 CNS, 59.5%; with SNB-19 CNS, 72.3%; in the test with U251 CNS, 64.7%; in the test on PC-3 prostate, 77.4%. Also, the growth with UACC-62 melanoma was 52.1%; in the test with LOX IMVI melanoma it was 78.1%; in the test on SK-MEL-28 melanoma, 74.6%; with SK-MEL-2 melanoma, 47.8%; with EKVX NSCLC it was 82.8%; with SN12C renal it was 92.3%. Besides, the growth is 76.3% in the test with UO-31 renal; 168% in the test on TK-10 renal; 84.9% in the test with ACHN renal; 53.9% with CAKI-1 renal; 69.4% with A498 renal; 82.7% in the test on CCRF-CEM leukemia. In addition, the growth in the test with MOLT-4 leukemia was 85.6%.

With `COc1ccccc1N1CCN(C2=C(Cl)C(=O)c3ncccc3C2=O)CC1`, the growth in the test on HCT-15 colon is 55.5%; in the test with HT29 colon, 111%; in the test on SNB-75 CNS, 86%; with SNB-19 CNS, 88.8%; in the test on U251 CNS it was 102%; in the test with PC-3 prostate it was 79%. Also, the growth with UACC-62 melanoma was 83%; with LOX IMVI melanoma, 50.2%; with SK-MEL-28 melanoma it was 98.4%; in the test on SK-MEL-2 melanoma, 95.5%; in the test with EKVX NSCLC, 98.2%; with SN12C renal, 88.3%. The growth in the test on UO-31 renal was 44.5%; in the test with TK-10 renal it was 148%; with ACHN renal, 45.7%; in the test with CAKI-1 renal, 63.6%; in the test on A498 renal it was 115%; in the test on MOLT-4 leukemia, 38.3%.

With `CC(Nc1ncnc2ccc(-c3cnc4cnccn34)cc12)c1ccccc1` (stereo not drawn), the growth is 67.7% in the test on HCT-15 colon; 71.1% with HT29 colon; 80.9% in the test with SNB-75 CNS; 56.8% in the test with SNB-19 CNS; 76.1% in the test on U251 CNS; 63.8% with PC-3 prostate. Moreover, the growth in the test with SK-MEL-5 melanoma was 18.1%; in the test on UACC-62 melanoma, 53.9%; in the test on LOX IMVI melanoma, 58.1%; in the test with SK-MEL-28 melanoma it was 78.7%; with SK-MEL-2 melanoma, 64%; in the test with UO-31 renal, 15.7%. Further, the growth was 20.9% in the test on TK-10 renal; 22.8% in the test on ACHN renal; 27.6% in the test on CAKI-1 renal; 65.3% with A498 renal; 37.5% with MOLT-4 leukemia.

`CCOP(=O)(OCC)OC[C@]12CC[C@@H](C)[C@H](C)C1C1=CC[C@@H]3[C@@]4(C)CCCNC(C)(C)[C@@H]4CC[C@@]3(C)[C@]1(C)CC2` (stereo partly drawn): the growth in the test on HCT-15 colon was -8.25% (active); in the test with HT29 colon it was -30.6% (active); in the test with SNB-75 CNS, 66.8%; in the test on SNB-19 CNS it was 17%; with U251 CNS it was -59.1% (active); with PC-3 prostate, 10.9%. Moreover, the growth in the test on UACC-62 melanoma was -12.6% (active); in the test on LOX IMVI melanoma, -86.3% (active); in the test with SK-MEL-28 melanoma, -2.47% (active); in the test on SK-MEL-2 melanoma, 109%; in the test with EKVX NSCLC, 36.8%; with SN12C renal it was 40.1%. The growth with UO-31 renal is 21.1%; in the test with TK-10 renal, 61.2%; in the test on ACHN renal, 34.4%; with CAKI-1 renal, 13%; in the test with A498 renal, 66.3%; with CCRF-CEM leukemia, -33.3% (active). The growth with MOLT-4 leukemia was -69.1% (active).

For the compound `CC[C@]12C=CCN3CC[C@]4(C(=C(C(=O)OC)C1)Nc1cc5c(cc14)[C@@H]1[C@H](O5)[C@@H](O)[C@@]4(CC)CC(C(=O)OC)=C5Nc6cc(O)ccc6[C@@]56CCN1C46)C32` (stereo partly drawn), the growth in the test on HCT-15 colon is -44.6% (active); in the test on HT29 colon it was 4.53% (active); with SNB-75 CNS, -2.38% (active); with SNB-19 CNS, 23.4%; in the test on U251 CNS, 8.74% (active); in the test on PC-3 prostate, 20.8%. Also, the growth with UACC-62 melanoma is 19%; in the test on LOX IMVI melanoma, -83.8% (active); with SK-MEL-28 melanoma it was 17.4%; with SK-MEL-2 melanoma, 16.1%; in the test on EKVX NSCLC, 16.3%; in the test with SN12C renal, 13.8%. The growth with UO-31 renal was 4.9% (active); with TK-10 renal, -9.16% (active); with ACHN renal, -14.3% (active); with CAKI-1 renal, -7.67% (active); in the test on A498 renal, -71.8% (active); in the test on CCRF-CEM leukemia it was 6.81% (active). The growth with MOLT-4 leukemia is 8.51% (active).

Take `CN(C)c1ccc(-c2cc(-c3c[nH]c4ccccc34)nc(N)c2C#N)cc1`: the growth was 11.9% with HCT-15 colon; 11.3% with HT29 colon; 21.1% in the test on SNB-75 CNS; 40.7% with SNB-19 CNS; 26.5% in the test on U251 CNS; 37% with PC-3 prostate. For the same compound, the growth is 29.8% in the test with SK-MEL-5 melanoma; 42% with UACC-62 melanoma; 11.3% in the test on LOX IMVI melanoma; 59.8% in the test with SK-MEL-28 melanoma; -0.536% (active) with SK-MEL-2 melanoma; 44.6% in the test on UO-31 renal. The growth in the test on TK-10 renal is 72.9%; in the test with ACHN renal, 47.1%; in the test with CAKI-1 renal it was 24.1%; in the test on A498 renal, -0.675% (active); with CCRF-CEM leukemia, 30%; with MOLT-4 leukemia, 35.4%.

As for `CS(=O)(=O)c1ccc(/C(=N/N=C(N)N)c2ccc(Cl)cc2)cc1`, the growth in the test with HCT-15 colon is 81.6%; in the test with HT29 colon, 92.9%; in the test on SNB-75 CNS, 72.8%; with SNB-19 CNS, 90.3%; with U251 CNS, 92.8%; in the test on PC-3 prostate, 76.5%. The growth in the test with UACC-62 melanoma was 80.8%; with LOX IMVI melanoma, 79.7%; in the test on SK-MEL-28 melanoma, 95.1%; in the test with SK-MEL-2 melanoma, 93.7%; in the test with EKVX NSCLC, 91%; in the test with SN12C renal it was 95.7%. For the same compound, the growth is 84.4% in the test with UO-31 renal; 76.1% with TK-10 renal; 99.1% with ACHN renal; 59.5% in the test on CAKI-1 renal; 76.9% in the test with A498 renal; 94.3% in the test on CCRF-CEM leukemia. In the test with MOLT-4 leukemia, the growth was 99.1%.

Take `CS(=O)(=O)c1nccc(-c2c(-c3cccc(OCc4ccc(Cl)c(C(F)(F)F)c4)c3)nc3sccn23)n1`: the growth in the test on HCT-15 colon is -30.7% (active); in the test with HT29 colon, 95.8%; with SNB-75 CNS it was 108%; in the test with SNB-19 CNS, 58.6%; in the test with U251 CNS, 98.3%; in the test with PC-3 prostate it was 86.5%. For the same compound, the growth with UACC-62 melanoma is 87.5%; in the test with LOX IMVI melanoma it was -75.9% (active); in the test with SK-MEL-28 melanoma, 50.5%; with SK-MEL-2 melanoma, 107%; in the test on EKVX NSCLC, 78.9%; in the test with SN12C renal it was 74.7%. Moreover, the growth is 0.98% (active) in the test with UO-31 renal; 112% in the test with TK-10 renal; 71.9% in the test on ACHN renal; 73.7% in the test with CAKI-1 renal; 98.3% in the test with A498 renal; 13.2% with CCRF-CEM leukemia. Besides, the growth with MOLT-4 leukemia is 9.69% (active).
